From PubChem BioAssay
Only some compounds are listed: those with a hit (about 19% of all), similar ones and a draw of the others.
TDP1 block: inhibitors of human tyrosyl-DNA phosphodiesterase TDP1 | AID 485290 | Potency, µM (highest dose often 130 µM), hits mostly inhibitors | 350,000 compounds, 0.28% hits | recombinant TDP1, AlphaScreen DNA substrate cleavage | Q9NUW8; also: nearly all actives have a fitted effect of over 40% in size
Target sequence (Q9NUW8 whole entry, looked up): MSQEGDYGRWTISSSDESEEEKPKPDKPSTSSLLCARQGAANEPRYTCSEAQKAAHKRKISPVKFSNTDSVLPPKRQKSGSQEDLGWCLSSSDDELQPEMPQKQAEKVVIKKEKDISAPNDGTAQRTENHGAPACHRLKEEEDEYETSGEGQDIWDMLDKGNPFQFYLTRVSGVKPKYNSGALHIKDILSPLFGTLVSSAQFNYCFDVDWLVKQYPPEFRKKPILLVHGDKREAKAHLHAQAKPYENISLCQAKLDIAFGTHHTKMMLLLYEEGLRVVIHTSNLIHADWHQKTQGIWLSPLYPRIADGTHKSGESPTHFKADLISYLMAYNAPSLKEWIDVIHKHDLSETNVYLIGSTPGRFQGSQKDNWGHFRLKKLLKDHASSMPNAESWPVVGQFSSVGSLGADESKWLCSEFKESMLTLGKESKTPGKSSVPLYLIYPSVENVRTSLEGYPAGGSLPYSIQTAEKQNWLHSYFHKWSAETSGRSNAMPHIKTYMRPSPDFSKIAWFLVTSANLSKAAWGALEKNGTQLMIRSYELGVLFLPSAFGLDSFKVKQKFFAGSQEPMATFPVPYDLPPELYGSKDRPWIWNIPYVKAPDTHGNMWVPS
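E. coli-derived human Tdp1, 1 nM final. Cpd preinc 15 min RT; substrate 15 nM final, 5 min RT; AS bead mix 10 ug/ml final, 10 min RT. Signal loss = tyrosine-FITC cleavage. No-enzyme wells = max signal.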
RORg inh: ROR gamma (mouse) transcription inhibition | Drosophila S2 Gal4-RORgamma UAS-luciferase reporter, 20 h | Potency, µM (top dose mostly 53.6 µM), hits mostly inhibitors | 310,000 compounds, 5.4% hits | AID 2551; also: nearly all actives have a fitted effect of over 60% in size
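Read-out: Photinus luciferase luminescence; inhibitors lower reporter signal. Insect Schneider cells with Gal4-ROR gamma fusion under metallothionein promoter, UAS reporter; 700 uM final copper sulfate induction, 20 hr, ambient temperature.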
DT40 TDP1 no CPT: qHTS for Inhibitors of human tyrosyl-DNA phosphodiesterase 1 (TDP1): qHTS in cells in absence of CPT; Potency, µM (doses to about 46.2 µM), hits mostly inhibitors; AID 686978, 2013; DT40 Tdp1-/- hTDP1 cells, no CPT, ATP luminescence, 48 h; 420,000 compounds, 15% hits; also: nearly all actives have a fitted effect of over 55% in size
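Compound effects on proliferation are scored in DT40 Tdp1-/-;hTDP1 cells in the absence of CPT. ATP levels (CellTiter-Glo luminescence) are recorded after a ≥48 hr, 37 °C incubation.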
Gal4-VP16 FLuc: Gal4-VP16 reporter inhibition counter-screen. AID 2546. Potency, µM (top dose mostly 53.6 µM), most hits filed as inhibitors. 310,000 compounds, 3.5% hits. Drosophila S2 Gal4-VP16 UAS-luciferase, luminescence, 20 h;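 also: Gal4-VP16 expression switched on by copper sulfate through the metallothionein promoter; nearly all actives have a fitted effect of over 50% in size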
DT40 TDP1 CPT: growth inhibition of DT40 Tdp1-/-;hTDP1 cells with camptothecin (screen for TDP1 inhibitors); 420,000 compounds, 12% hits; Potency, µM (titrated, usually from 46.2 µM), usual class: inhibitors; AID 686979; chicken DT40 Tdp1-/-;hTDP1 cells + 20 nM CPT, ATP luminescence, 48 h; also: nearly all actives have a fitted effect of over 55% in size
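Chicken DT40 Tdp1-/- cells complemented with human TDP1, 400 cells/well, exposed to compounds plus 20 nM camptothecin for at least 48 h at 37 C; viability read as ATP content by CellTiter-Glo luminescence.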
Large screens that a line does not name were inactive. Calls follow the shape of the dose curve; as a rule, active = well fitted curve in the direction sought with a large enough effect; inconclusive = small, poorly fitted or top-dose-only effect, or another doubt; inactive = no such curve, though single readings can be large; an effect the other way counts as inactive or inconclusive.

Cc1cccc(NC(=O)COc2ccccc2)c1	none
COc1ccc(CCNC(=O)C2CCN(S(=O)(=O)c3cccc4cccnc34)CC2)cc1OC	DT40 TDP1 no CPT inconclusive, DT40 TDP1 CPT 16.4µM
CCc1ccc(S(=O)(=O)NCc2ccc(C(=O)NCCN(Cc3ccccc3)C(C)C)cc2)cc1	DT40 TDP1 no CPT 13µM, DT40 TDP1 CPT 21µM (no result: TDP1 block, RORg inh, Gal4-VP16 FLuc)
CN(C)C(=O)/C(C#N)=C\c1cc(Br)c(Sc2ccc(Cl)cc2)o1	RORg inh inconclusive, DT40 TDP1 no CPT 14.6µM, Gal4-VP16 FLuc 10µM, DT40 TDP1 CPT inconclusive
CCN(CC(=O)Nc1ccc(NC(C)=O)cc1)C(=O)c1cccc(S(=O)(=O)N2CCc3ccccc3C2)c1	none (no result: TDP1 block, RORg inh, Gal4-VP16 FLuc)
O=C(Nc1cccc(S(=O)(=O)Nc2ccc(Cl)cc2)c1)c1ccc(Cl)nc1	RORg inh inconclusive, DT40 TDP1 no CPT 0.651µM, Gal4-VP16 FLuc 3.16µM, DT40 TDP1 CPT 2.31µM
O=C(CN1CCCCCCC1)N/N=C/c1ccc(F)cc1F	none
Cn1c(=O)c([N+](=O)[O-])c(N2CCN(Cc3ccc4c(c3)OCO4)CC2)c2ccccc21	DT40 TDP1 no CPT 8.2µM, DT40 TDP1 CPT 13µM (no result: TDP1 block)
O=C(c1cc2cc(Cl)ccc2[nH]1)N1CCN(c2ccccc2F)CC1	none (no result: TDP1 block)
COc1ccccc1NC(=O)O/N=C(\N)c1ccccc1	DT40 TDP1 no CPT inconclusive, DT40 TDP1 CPT inconclusive
Cc1ccc(S(=O)(=O)N2C[C@H]3n4c(=O)ccc(=O)n4C[C@H](OC(=O)NCc4ccccc4F)[C@@]3(O)C2)cc1	DT40 TDP1 no CPT 21µM, DT40 TDP1 CPT inconclusive (no result: TDP1 block, RORg inh, Gal4-VP16 FLuc)
O=c1oc2ccccc2cc1-c1csc(NN=C2CCCCC2)n1	RORg inh inconclusive, DT40 TDP1 no CPT 18µM, DT40 TDP1 CPT inconclusive
C[C@H]1CN([C@@H](C)CO)C(=O)CCCn2nncc2CO[C@@H]1CN(C)Cc1cccc(C(F)(F)F)c1	DT40 TDP1 no CPT 23µM, DT40 TDP1 CPT 21µM (no result: TDP1 block, RORg inh, Gal4-VP16 FLuc)
O=C(/C=C/c1ccc(S(=O)(=O)N2CCOCC2)cc1)NC(=S)Nc1ccc(Cl)cc1Cl	RORg inh 11.2µM, DT40 TDP1 no CPT inconclusive, DT40 TDP1 CPT inconclusive
COc1ccc(NC(=S)N(CCc2ccc(OC)c(OC)c2)Cc2ccccn2)cc1	RORg inh inconclusive, DT40 TDP1 no CPT inconclusive
O=C(CCNc1ccc(F)cc1)c1cccc([N+](=O)[O-])c1	RORg inh 13µM, DT40 TDP1 no CPT 23µM, Gal4-VP16 FLuc inconclusive, DT40 TDP1 CPT 16µM
COc1ccc(-n2nc(C(=O)NCCCOC(C)C)c3c4ccccc4n(C)c3c2=O)cc1	DT40 TDP1 CPT inconclusive (no result: RORg inh, Gal4-VP16 FLuc)
CCN(CC)CCCNC(=O)c1cn(CC)c2cc(N3CCN(C(=O)c4ccco4)CC3)c(F)cc2c1=O	none
CCOC(=O)[C@@H]1[C@H]2COc3cc(OC)ccc3[C@H]2N2C(=O)N(c3cccc(Cl)c3)C(=O)[C@@]12C	DT40 TDP1 no CPT inconclusive, DT40 TDP1 CPT inconclusive (no result: TDP1 block)
CC(C)Cc1ccc(S(=O)(=O)N2CCN(Cc3noc(CCC(=O)N4CCCCC4)n3)CC2)cc1	DT40 TDP1 no CPT 20.6µM, DT40 TDP1 CPT inconclusive (no result: RORg inh, Gal4-VP16 FLuc)
Cc1ccc(-c2nn3c(C)nnc3s2)cc1NC(=O)c1ccc(-c2ccc(Cl)cc2Cl)o1	DT40 TDP1 no CPT 6.51µM, Gal4-VP16 FLuc inconclusive, DT40 TDP1 CPT 7.31µM (no result: TDP1 block)
CO[C@@H]1[C@@H](OC)[C@H](C)[C@@](O)(CC(=O)O)O[C@H]1[C@H](C)[C@H]1O[C@@]2(CC[C@@](C)([C@H]3CC[C@@](C)([C@@H]4O[C@@H]([C@H]5O[C@](C)(O)[C@H](C)C[C@@H]5C)C[C@@H]4OC4C[C@H](OC)[C@@H](OC)[C@H](C)O4)O3)O2)C[C@H](O)[C@H]1C (some centres undefined)	DT40 TDP1 no CPT 0.34µM, DT40 TDP1 CPT 0.6µM (no result: TDP1 block, RORg inh, Gal4-VP16 FLuc)
O=C(COc1ccc(-c2ccccc2)cc1)N/N=C/c1cc(O)ccc1Br	DT40 TDP1 no CPT 16.4µM, DT40 TDP1 CPT inconclusive
COC(=O)c1ccc(OCC(O)Cn2cnc3cc(C)c(C)cc32)cc1 (centres undefined)	DT40 TDP1 no CPT 9.2µM, DT40 TDP1 CPT inconclusive (no result: RORg inh, Gal4-VP16 FLuc)
COc1ccc(/C=N/NC(=S)Nc2cccc(C(=O)O)c2)cc1OC	RORg inh inconclusive
Cc1cc(F)ccc1S(=O)(=O)Nc1ccccc1C(=O)Nc1ccccc1N1CCOCC1	DT40 TDP1 no CPT inconclusive, DT40 TDP1 CPT inconclusive
Cc1ccc(N(C)S(=O)(=O)c2cccc(C(=O)NC3=NCCS3)c2)cc1	RORg inh inconclusive, DT40 TDP1 no CPT inconclusive, Gal4-VP16 FLuc inconclusive, DT40 TDP1 CPT inconclusive
O=C(COc1ccc(Cl)cc1)N1CCN(C(=O)c2cccs2)CC1	RORg inh 7.1µM, Gal4-VP16 FLuc 18µM
CCCCc1ccc(S(=O)(=O)NCCCN2CCCC2=O)cc1	DT40 TDP1 no CPT 13µM, DT40 TDP1 CPT inconclusive (no result: RORg inh, Gal4-VP16 FLuc)
C=CCN1CCc2c(cc(O)c(O)c2Br)[C@@H](c2ccccc2)C1	DT40 TDP1 no CPT 7.3µM, DT40 TDP1 CPT inconclusive (no result: RORg inh, Gal4-VP16 FLuc)
CC[C@@]1([C@@H]2O[C@@H]([C@H]3O[C@@](O)(CO)[C@H](C)C[C@@H]3C)C[C@@H]2C)CC[C@H]([C@]2(C)CC[C@]3(C[C@H](O)[C@@H](C)[C@@H]([C@@H](C)[C@@H](OC)C(C)C(=O)O)O3)O2)O1 (some centres undefined)	RORg inh inconclusive (no result: DT40 TDP1 no CPT, DT40 TDP1 CPT)
O=C(Nc1cccc(C(=O)NC2CCCC2)c1)c1ccccc1	DT40 TDP1 no CPT inconclusive, DT40 TDP1 CPT inconclusive
CC(=O)Nc1ccc(NC(=O)CN2C(=O)CCc3cc(S(=O)(=O)N4CCCCC4)ccc32)cc1	none (no result: RORg inh, Gal4-VP16 FLuc)
